A number with no mark means an inactive call. No stated cut-off is given here; in the data, active means potency below about 10 µM; inactive means the rest.
Target: Lysosomal acid glucosylceramidase (Homo sapiens) (UniProt P04062)
Experiment: Glucocerebrosidase-p2 (AID 348)
Details: purified GBA, blue fluorogenic substrate, 40 min
From the text: Beta-glucocerebrosidase catalyzes the hydrolysis of beta-glucocerebroside to glucose and ceramide. The inherited deficiency of beta-glucocerebrosidase results in Gaucher disease, which is characterized by a wide variety of symptoms including hepatosplenomegaly, anemia, thrombocytopenia, bony lesions and bone marrow infiltration with characteristic storage cells, known as Gaucher cells. There are also forms of the disorder affecting the central nervous system. Patients with the same genotypes can manifest with diverse clinical presentations and it is believed that improper folding and trafficking of beta-glucocerbrosidase may contribute to the phenotypes observed.
Low molecular weight molecules, acting as chaperones, may potentially restore trafficking of misfolded beta-glucocerebrosidase from the endoplasmic reticulum to the lysosomes, thereby enhancing functional lysosomal beta-glucocerebrosidase activity.
Using normal beta-glucocerebrosidase, an assay was developed to screen for small molecule inhibitors that could potentially act as molecular chaperones on the mutant forms [developed with NIH investigator Dr. Ellen Sidransky#s laboratory]. Two pro-fluorescent substrates were chosen for two screens against a small molecule library. One beta-glucocerebrosidase assay used Resorufin beta-D-Glucopyranoside (Marker Gene Technology Inc.), generating a red fluorescent product. The second assay used […] fluorescent product. The Km for the Resorufin beta-D-Glucopyranoside and Fluorescein di-beta-D-Glucopyranoside were determined to be 71.2 uM and 855 uM, respectively. The IC50 values of Conduritol B Epoxide, a known glucocerebrosidase inhibitor, were determined to be 87.5 uM and 117 uM, respectively. The use of two difference pro-fluorescent substrates in the screens helped to eliminate false positives. All compounds were screened in a titration series resulting in AC50s (e.g., IC50s or EC50s). Data normalization and AC50 calculations were accomplished using GeneData software.
NCGC Assay Protocol Summary
Both enzyme and substrate were diluted in buffer composed of 50mM citric acid/KH2PO4, 10mM sodium taurocholate and 0.01% tween-20 at pH 5.9. The final concentration of the enzyme was 0.2 nM in both assays. The compound library was titrated in 7 to 15 concentrations for the primary screens with a final concentration ranging from 0.6 nM to 50 uM. This particular assay protocol is for the "blue" substrate, and it was performed in 1536-well plate format as follows:
Blue fluorescence substrate assay:
1 uL substrate (final concentration of 80 uM)
Incubate at room temperature (RT) for 40 minutes
3 uL stop solution (1 M NaOH and 1 M glycine in water)
Read the plate in Viewlux plate reader (Ex=365(10) and Em=440(10)).
Potency means the concentration at half of the fitted maximal effect.

Chain of Lysosomal acid glucosylceramidase (Homo sapiens) (P04062 whole entry, looked up): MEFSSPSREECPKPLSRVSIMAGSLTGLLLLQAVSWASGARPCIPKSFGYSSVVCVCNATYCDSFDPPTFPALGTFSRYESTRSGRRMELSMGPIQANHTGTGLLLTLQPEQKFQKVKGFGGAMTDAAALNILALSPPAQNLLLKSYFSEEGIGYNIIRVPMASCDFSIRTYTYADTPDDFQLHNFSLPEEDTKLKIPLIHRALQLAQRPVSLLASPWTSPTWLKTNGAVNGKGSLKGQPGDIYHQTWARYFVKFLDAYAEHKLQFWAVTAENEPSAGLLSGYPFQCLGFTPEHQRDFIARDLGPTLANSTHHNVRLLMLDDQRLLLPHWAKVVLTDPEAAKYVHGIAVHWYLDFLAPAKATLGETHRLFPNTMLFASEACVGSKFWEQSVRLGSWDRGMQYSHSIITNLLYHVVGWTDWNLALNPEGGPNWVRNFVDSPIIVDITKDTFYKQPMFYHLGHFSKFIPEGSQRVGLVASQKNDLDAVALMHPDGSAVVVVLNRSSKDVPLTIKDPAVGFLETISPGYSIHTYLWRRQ

Row | SMILES | Potency
1 | Cc1cnc(CNc2ccnc(-c3ccccc3C)n2)cn1 | > 11.4 µM
2 | COc1ccccc1-c1cc(Nc2ccc(F)cc2)ncn1 | > 11.4 µM
3 | O=c1cnc2cnc(Oc3cccc(Cl)c3)nc2n1CCc1ccccc1 | > 11.4 µM
4 | COc1ccccc1-c1cc(NCc2cccs2)ncn1 | > 11.4 µM
5 | O=C(c1ccco1)N1CCC2(CC1)CCN(C(c1ccccc1)c1ccccc1)CC2 | > 11.4 µM
6 | O=C(c1ccco1)N1CCC[C@@]2(CCN(c3cccc(-c4ccccc4)c3)C2)C1 | > 11.4 µM
7 | Cc1noc(C)c1-c1ccc2ncnc(NCc3ccccc3)c2c1 | > 11.4 µM
8 | COc1ccc(-c2nc3cnc(N4CCOCC4)nc3n(CCC#N)c2=O)cc1 | > 11.4 µM
9 | O=C(c1cnccn1)N1CCC[C@@]2(CCN(Cc3ccncc3)C2)C1 | > 11.4 µM
10 | COCCn1c(=O)c(-c2ccc(Cl)cc2)nc2cnc(Oc3ccc(OC)cc3)nc21 | > 11.4 µM
11 | Cn1c(=O)c(-c2ccccc2)nc2cnc(Oc3ccccc3)nc21 | > 11.4 µM
12 | N#CCCn1c(=O)c(-c2cc(F)cc(F)c2)nc2cnc(Oc3ccccc3)nc21 | > 11.4 µM
13 | O=c1c(-c2cccs2)nc2cncnc2n1-c1ccccc1 | > 11.4 µM
14 | COCC(=O)N1CCC2(CC1)CCN(c1ccccc1)CC2 | > 11.4 µM
15 | O=C(c1csnn1)N1CCC2(CCN(Cc3nccs3)CC2)CC1 | > 11.4 µM
16 | COc1ccccc1CNc1ccnc(-c2ccccc2CN(C)C)n1 | > 11.4 µM
17 | CC(=O)NCCNc1nc(-c2cccc(NS(C)(=O)=O)c2)nc2ccccc12 | > 11.4 µM
18 | COc1cccc(Cn2c(=O)c(C)nc3cnc(N4CCOCC4)nc32)c1 | > 11.4 µM
19 | CN1CCN(c2ncc3nc(-c4ccc(Cl)cc4)c(=O)n(CCC#N)c3n2)CC1 | > 11.4 µM
20 | N#Cc1cccc(NC(=O)N2CC[C@@]3(CCCN(S(=O)(=O)c4ccccc4)C3)C2)c1 | > 11.4 µM

Row | SMILES | Potency
21 | COc1cccc(Cn2c(=O)c(-c3ccc(F)cc3)nc3cnc(N4CCNCC4)nc32)c1 | > 11.4 µM
22 | COc1cccc(-c2nccc(NC3CCNCC3)n2)c1 | > 11.4 µM
23 | COc1ncc2nc(-c3ccc(F)cc3)c(=O)n(Cc3ccc(F)cc3)c2n1 | > 11.4 µM
24 | O=c1c(-c2cccs2)nc2cnc(Oc3ccccc3)nc2n1Cc1cccs1 | > 11.4 µM
25 | CN(C)c1ncc2nc(-c3ccc(Cl)cc3)c(=O)n(CCC#N)c2n1 | > 11.4 µM
26 | CC(C)NC(=O)N1CCC2(CC1)CCN(S(=O)(=O)c1ccccc1)CC2 | > 11.4 µM
27 | CS(=O)(=O)Nc1cccc(-c2nccc(Nc3ccc(F)cc3)n2)c1 | > 11.4 µM
28 | O=C(Nc1cccc(F)c1)N1CC2(CCN(C(=O)c3ccco3)CC2)C1 | > 11.4 µM
29 | O=C(c1cc(C(F)(F)F)cc(C(F)(F)F)c1)N1CCC2(CC1)CCN(c1ncccn1)CC2 | > 11.4 µM
30 | Cc1noc(C)c1-c1nccc(NCCN2CCOCC2)n1 | > 11.4 µM
31 | COc1ccc(-n2c(=O)c(-c3ccc(Cl)cc3)nc3cnc(N4CCOCC4)nc32)cc1 | > 11.4 µM
32 | COc1cccc(Nc2ncc3nc(CCc4ccccc4)c(=O)n(C4CC4)c3n2)c1 | > 11.4 µM
33 | COc1cccc(-c2ccc3ncnc(NC4CC4)c3c2)c1 | > 11.4 µM
34 | COc1cccc(Cn2c(=O)c(-c3cccs3)nc3cnc(Nc4cccc(OC)c4)nc32)c1 | > 11.4 µM
35 | CN1CCN(c2ncncc2-c2ccc(N(C)C)cc2)CC1 | > 11.4 µM
36 | CNc1nc(-c2c(C)noc2C)nc2ccccc12 | > 11.4 µM
37 | Cc1noc(C)c1-c1nccc(N(C)C)n1 | > 11.4 µM
38 | COc1ccc(C(=O)N2CCC3(CCCN(C(c4ccccc4)c4ccccc4)C3)CC2)cc1 | > 11.4 µM
39 | O=C(c1csnn1)N1CCC2(CC1)CCN(c1ccncc1)CC2 | > 11.4 µM
40 | COCC(=O)N1CCC2(CC1)CCN(C(=O)NC(C)C)CC2 | > 11.4 µM

From PubChem BioAssay (NCATS)
